Laboratory results published in PubChem BioAssay.

Target: Epidermal growth factor receptor (Homo sapiens) (UniProt P00533)
Assay: compounds binding epidermal growth factor receptor – biochemical, small-molecule microarray, 635 nm fluorescence, primary screen (AID 1104);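 note: score merges 667 nm emission intensity with spot signal to noise over triplicate slides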
Conditions: EGFR binding, higher = more signal

Chain of Epidermal growth factor receptor (Homo sapiens) (P00533 whole entry, looked up): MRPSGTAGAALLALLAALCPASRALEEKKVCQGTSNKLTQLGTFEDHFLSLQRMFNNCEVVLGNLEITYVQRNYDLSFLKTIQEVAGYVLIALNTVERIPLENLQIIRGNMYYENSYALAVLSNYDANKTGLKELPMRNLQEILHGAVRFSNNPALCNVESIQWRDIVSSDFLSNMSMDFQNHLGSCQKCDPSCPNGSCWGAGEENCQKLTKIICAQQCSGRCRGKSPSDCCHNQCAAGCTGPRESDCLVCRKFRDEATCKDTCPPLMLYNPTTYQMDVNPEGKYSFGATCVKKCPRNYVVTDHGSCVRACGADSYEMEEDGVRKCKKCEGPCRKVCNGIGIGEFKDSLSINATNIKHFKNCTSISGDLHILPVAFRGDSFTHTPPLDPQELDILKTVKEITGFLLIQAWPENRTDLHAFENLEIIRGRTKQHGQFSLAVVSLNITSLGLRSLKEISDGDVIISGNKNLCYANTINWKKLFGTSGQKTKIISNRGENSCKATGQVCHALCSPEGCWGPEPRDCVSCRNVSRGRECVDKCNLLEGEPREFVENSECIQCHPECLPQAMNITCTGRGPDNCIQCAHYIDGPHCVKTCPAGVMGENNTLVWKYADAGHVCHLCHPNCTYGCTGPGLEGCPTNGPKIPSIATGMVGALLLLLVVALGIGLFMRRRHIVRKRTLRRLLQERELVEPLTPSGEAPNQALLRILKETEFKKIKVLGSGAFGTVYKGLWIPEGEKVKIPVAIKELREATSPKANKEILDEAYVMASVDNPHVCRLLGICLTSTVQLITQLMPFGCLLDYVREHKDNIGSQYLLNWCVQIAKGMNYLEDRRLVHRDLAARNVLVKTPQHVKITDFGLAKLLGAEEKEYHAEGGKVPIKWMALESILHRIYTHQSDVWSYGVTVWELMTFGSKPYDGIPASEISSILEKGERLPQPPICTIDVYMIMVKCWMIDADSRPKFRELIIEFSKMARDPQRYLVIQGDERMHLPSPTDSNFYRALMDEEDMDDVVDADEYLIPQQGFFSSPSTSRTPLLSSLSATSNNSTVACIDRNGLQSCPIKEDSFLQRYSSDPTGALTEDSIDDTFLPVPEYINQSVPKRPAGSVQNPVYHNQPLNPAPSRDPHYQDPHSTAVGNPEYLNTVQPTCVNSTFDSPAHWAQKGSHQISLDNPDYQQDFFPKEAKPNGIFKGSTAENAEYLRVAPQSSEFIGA

Compound	composite z-score
CN(C)C(=O)[C@]1(CCC(=O)OC(C)(C)C)N=C(c2ccc(OCCCO)cc2)O[C@@H]1c1ccccc1CN=[N+]=[N-]	0.195
Cc1ccccc1C(O)C1C=CC2C(=O)NC(=O)C2N1Nc1ccccn1 (configuration not stated)	0.262
COCCOC(=O)N1C(=O)[C@@]2(c3ccccc31)[C@H](C(=O)NC[C@H](O)c1ccccc1)[C@H]1C(=O)O[C@H](c3ccccc3)[C@H](c3ccccc3)N1[C@@H]2c1ccc(O)cc1	1.01
CC1CC/C=C\[C@H]2OC34C=CCN(C(C)C)C(=O)[C@H]3N(CCO)C(=O)[C@@H]4C2C(=O)O1 (some centres not stated)	-1.29
CCOC(=O)C=Cc1cccc(C)c1O	0.069
CCCCCCCCCCC(O)C1C=CC2C(=O)N(c3ccccc3)C(=O)C2N1Nc1ccc(C#N)cc1 (configuration not stated)	0.17
COCC(=C=CC[C@H](O)c1ccc(CO)o1)CCO	-0.294

Target: Follistatin-related protein 3 (Homo sapiens) (UniProt O95633)
Sequence (O95633 whole entry, looked up): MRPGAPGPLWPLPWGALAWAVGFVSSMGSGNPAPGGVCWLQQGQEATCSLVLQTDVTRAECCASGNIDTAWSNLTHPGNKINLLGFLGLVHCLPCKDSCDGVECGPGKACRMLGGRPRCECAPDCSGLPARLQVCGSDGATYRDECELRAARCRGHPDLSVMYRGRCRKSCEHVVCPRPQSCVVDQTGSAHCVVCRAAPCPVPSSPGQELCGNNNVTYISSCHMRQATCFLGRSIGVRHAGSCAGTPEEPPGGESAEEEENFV
Assay: compounds binding follistatin-related protein 3 – biochemical, small-molecule microarray, 635 nm fluorescence, primary screen (AID 1105);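 note: score merges emission near 667 nm and signal to noise per printed spot across three slides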
Conditions: FSTL3 binding, higher = more signal

Compound	composite z-score
CCCC1(C(=O)OC)C=C2C(=C(C)C(=O)C2C)CN1 (configuration not stated)	-0.105
NCCCCCNC(=O)[C@@H]1C[C@@H]2C(=O)N[C@@H](CCCCN)C(=O)N2[C@@H]1c1ccc(O)cc1	1.43
CCCN1C(=O)[C@]2(Cc3ccccc31)N=C(c1ccc(OCCCO)cc1)O[C@@H]2c1ccccc1	0.515
CCN(CC)c1ccc(N2CC=CC34O[C@@H]5/C=C\CCCOC(=O)C5[C@H]3C(=O)N(C(C)CO)[C@@H]4C2=O)cc1 (some centres not stated)	-0.232
NC(=O)[C@H]1[C@@H]2C(=O)O[C@@H](c3ccccc3)[C@@H](c3ccccc3)N2[C@@H](c2ccc(OCCO)cc2)[C@]12C(=O)Nc1ccc(C#CCCO)cc12	0.255
CC(C)C(CO)N1C(=O)[C@@H]2[C@H]3C(=O)OCC=C[C@H]3OC23C=CCN(c2ccc(Cl)cc2)C(=O)[C@@H]13 (some centres not stated)	-0.93
C=CCNC(=O)[C@@H]1[C@H]2C(=O)O[C@H](c3ccccc3)[C@H](c3ccccc3)N2[C@H](c2ccccc2OCCO)[C@@]12C(=O)Nc1ccc(C#CCC(C(=O)OC)C(=O)OC)cc12	0.276
COc1ccc(C#Cc2ccc3c(c2)[C@]2(C(=O)N3)[C@H](C(=O)O)[C@H]3C(=O)O[C@H](c4ccccc4)[C@H](c4ccccc4)N3[C@@H]2c2ccc(O)cc2)cc1	-0.382
CCCC[C@@H](O)C1=C(COC)C[C@H]2C(=O)N(Cc3ccccc3)C(=O)[C@H]2[C@H]1CO	1
COC(=O)[C@@]1(Cc2ccc(F)cc2)[C@H]2c3cc(C(=O)N4CCCC4)n(Cc4ccc(C)c(F)c4F)c3C[C@H]2CN1C(=O)c1ccccc1	-1.07
C=CCNC(=O)[C@@H]1[C@H]2C(=O)O[C@H](c3ccccc3)[C@H](c3ccccc3)N2[C@H](c2ccc(O)cc2)[C@@]12C(=O)N(C(=O)OCCOC)c1ccc(C#CC3=CCCCC3)cc12	1.09
C#Cc1cc2ccccc2oc1=O	-2.4
COc1cc(NN2C(C(O)c3cc(OC)c(OC)c(OC)c3)C=CC3C(=O)N(C)C(=O)C32)cc(OC)c1OC (configuration not stated)	0.34
CO[C@H]1O[C@H](CO)[C@@H](OC(=O)Nc2ccccc2)[C@H](OC(=O)c2cc3ccccc3[nH]2)[C@H]1OC(=O)c1cc2ccccc2[nH]1	0.306
CCOC(=O)C[C@H]1[C@H](OC(=O)Cc2ccc3c(c2)OCO3)[C@@H](NC(=O)c2ccc3ccccc3n2)c2cc(OCCCO)ccc2N1C(=O)c1ccc2ccccc2n1	0.492
COc1ccc(C#Cc2ccc3c(c2)[C@]2(C(=O)N3)[C@H](c3ccc(OCCO)cc3)N3[C@H](c4ccccc4)[C@H](c4ccccc4)OC(=O)[C@H]3[C@@H]2C(=O)NC[C@H](O)c2ccccc2)cc1	1.08
NCCCCCNC(=O)[C@H]1C[C@H]2C(=O)N3CCC[C@H]3C(=O)N2[C@H]1c1cccc(OCCO)c1	-0.515
CO[C@H]1O[C@H](CO)[C@@H](OC(=O)Nc2ccc(Br)cc2)[C@@H]2OC(=O)[C@@H](Cc3ccccc3)C/C=C/C[C@H](Cc3ccccc3)C(=O)O[C@@H]12	-0.0749

Compound	composite z-score
CCOC(=O)[C@@H]1CCCCN1C(=O)C(=O)OC	0.751
O=C(Cc1ccccc1)[C@H]1C2C=CCCC(c3ccccc3)=C2CN1Cc1ccccc1 (some centres not stated)	-0.137
CCOC(=O)C[C@H]1[C@H](OC(=O)Cc2ccc3c(c2)OCO3)[C@@H](NC(=O)C2CCCCC2)c2cc(OCCCO)ccc2N1C(=O)c1ccccc1	0.145
C=C[C@H](C)[C@H](OC(=O)Nc1ccc(SC)cc1)c1ccc(OCCO)cc1	0.42
CCCCC(CC)C(O)C1C=CC2C(=O)N(c3ccccc3)C(=O)C2N1Nc1ccccc1F (configuration not stated)	0.517
Cc1ccc(C(C)CC(O)C2C=CC3C(=O)N(c4ccccc4)C(=O)C3N2Nc2ccccc2)o1 (configuration not stated)	1.2
CCOC(=O)C1=C[C@@H](C(C)(C)C)N(S(=O)(=O)c2ccc(C)cc2)[C@H]1c1cccc2ccccc12	0.7
CC(C)N1C(=O)C[C@@](C(=O)NC2CC2)(c2ccc([N+](=O)[O-])cc2)[C@H]1c1ccc(CO)cc1	-1.1
COC(=O)c1c(CC[C@@H](CO)NC(=O)N2CCC[C@H]2Cn2cc(C3(O)CCCCC3)nn2)oc(C(C)=O)c1C(=O)OC	0.742
NC(=O)NCC#Cc1ccc2c(c1)[C@]1(C(=O)N2)[C@H](c2ccccc2OCCO)N2[C@H](c3ccccc3)[C@H](c3ccccc3)OC(=O)[C@H]2[C@@H]1C(=O)NC[C@H](O)c1ccccc1	-0.355
CN(C)C(=O)[C@]1(CCC(=O)OC(C)(C)C)N=C(c2ccc(OCCCO)cc2)O[C@@H]1c1ccccc1CN=[N+]=[N-]	0.47
Cc1ccccc1C(O)C1C=CC2C(=O)NC(=O)C2N1Nc1ccccn1 (configuration not stated)	0.056
COCCOC(=O)N1C(=O)[C@@]2(c3ccccc31)[C@H](C(=O)NC[C@H](O)c1ccccc1)[C@H]1C(=O)O[C@H](c3ccccc3)[C@H](c3ccccc3)N1[C@@H]2c1ccc(O)cc1	1.44
CC1CC/C=C\[C@H]2OC34C=CCN(C(C)C)C(=O)[C@H]3N(CCO)C(=O)[C@@H]4C2C(=O)O1 (some centres not stated)	-1.28
CCOC(=O)C=Cc1cccc(C)c1O	-0.101
CCCCCCCCCCC(O)C1C=CC2C(=O)N(c3ccccc3)C(=O)C2N1Nc1ccc(C#N)cc1 (configuration not stated)	0.788
COCC(=C=CC[C@H](O)c1ccc(CO)o1)CCO	1.19
